# Measured values from PubChem BioAssay (NCATS).
# Records with an inconclusive call do not appear. Entries that show only a call come without a potency. A number with no mark means an inactive call. Calls of active or inactive are those of the source. Calls come from the whole dose curve; as a rule, active = well fitted curve in the direction sought with a large enough effect; inconclusive = small, poorly fitted or top-dose-only effect, or another doubt; inactive = no such curve, though single readings can be large; an effect the other way counts as inactive or inconclusive. Where a SMILES comes first, the peptide text is derived from it. The star is where a group is joined. AMC = Cc1cc(=O)oc2cc(N*)ccc12; Cbz = O=C(OCc1ccccc1)*
# How the values were obtained:
# [1] = target: Calcium and integrin-binding protein 1 (Homo sapiens) (UniProt Q99828); test: Primary qHTS for Identification of Calcium Integrin Binding Protein 1 (CIB1) Competitor (AID 1508620);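 note: GST tagged CIB1 binding a fluorescein labelled alphaIIb integrin peptide tracer; top concentration of the series differs between compounds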
# In short: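 CIB1-GST (1 uM final) and compound incubated 15 min at room temperature before adding FITC-alphaIIb peptide tracer (100 nM final). Competition for binding read by fluorescence polarization (ex 480, em 540) after another 15 min at room temperature.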
# [2] = Primary qHTS for inhibitors of nuclear receptor binding SET domain protein 2 (NSD2) in an isogenic RCH-ACV NSD2 p.E1099K mutant (9B) (AID 1645876); note: nearly all actives have a fitted effect of over 70% in size; note: potency is the fitted concentration of half-maximal effect
# [3] = Primary qHTS for inhibitors of nuclear receptor binding SET domain protein 2 (NSD2) in an RCH-ACV wild type WT cells (2C) (AID 1645877); note: nearly all actives have a fitted effect of over 70% in size; note: potency is the fitted concentration of half-maximal effect
# Sequence of Calcium and integrin-binding protein 1 (Homo sapiens) (Q99828 whole entry, looked up): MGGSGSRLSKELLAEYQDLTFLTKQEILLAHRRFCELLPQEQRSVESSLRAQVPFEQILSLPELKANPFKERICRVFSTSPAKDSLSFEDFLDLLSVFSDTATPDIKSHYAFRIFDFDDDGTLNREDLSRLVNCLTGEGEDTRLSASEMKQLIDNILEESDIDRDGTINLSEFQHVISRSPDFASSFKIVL
structure (smiles),measurement,setting,value
C[C@H]1CC(=O)C2=C(C1)C(O)C(O)[C@@]1(O)[C@H]2C(=O)c2cccc(O)c2[C@@H]1O (some centres undefined),Potency,[1],inactive
same,Potency,[2],inactive
same,Potency,[3],inactive
CC(=O)c1ccc(O[C@@H]2O[C@H](CO[C@@H]3OC[C@@H](O)[C@H](O)[C@H]3O)[C@@H](O)[C@H](O)[C@H]2O)cc1,Potency,[1],inactive
same,Potency,[2],inactive
same,Potency,[3],inactive
C=C1CCC2[C@](C)(CO)CCC[C@@]2(C)[C@@H]1CCC1=CCOC1=O (some centres undefined),Potency,[1],inactive
same,Potency,[2],inactive
same,Potency,[3],inactive
COC(=O)[C@]1(C)CCC[C@@]2(C)C(=O)CC[C@H]3C(=O)C=C(CC[C@@H]21)C3O (some centres undefined),Potency,[1],inactive
same,Potency,[2],inactive
same,Potency,[3],inactive
CC(C)[C@@H](C(=O)O)N1Cc2c(cc(O)c3c2O[C@]2(C3)[C@H](C)CCC3C(C)(C)[C@H](O)[C@H](O)C[C@@]32C)C1=O (some centres undefined),Potency,[1],inactive
same,Potency,[2],inactive
same,Potency,[3],inactive
O=C(O)C1(c2ccc(-c3ccc(Cl)c(Cl)c3)c(F)c2)CC1,Potency,[1],inactive
same,Potency,[2],inactive
same,Potency,[3],inactive
CC(C)CC(=O)O[C@@H]1O[C@H](CO)[C@@H](O[C@H]2O[C@H](C)[C@@H](N[C@H]3C=C(CO)[C@@H](O[C@H]4O[C@H](CO)[C@@H](O[C@H]5O[C@H](CO)[C@@H](O[C@H]6O[C@H](CO)[C@@H](O)[C@H](O)[C@H]6O)[C@H](O)[C@H]5O)[C@H](O)[C@H]4O)[C@H](O)[C@H]3O)[C@H](O)[C@H]2O)[C@H](O)[C@H]1O,Potency,[1],inactive
same,"activity change, negative = viability loss",[2],3.07% [at 9.23 µM]
same,outcome,[3],inactive [at 9.23 µM]
C=C(C(=O)O)C1CC(O)C2(C)CCCC(C)(O)C2C1 (centres undefined),Potency,[1],inactive
same,Potency,[2],inactive
same,Potency,[3],inactive
C=C1CCc2occ(C)c2[C@H]2[C@H]1[C@@]13O[C@@]1(C[C@@H](C)[C@H]3OC(C)=O)[C@H]1O[C@@]21C,Potency,[1],inactive
same,Potency,[2],inactive
same,Potency,[3],inactive
C/C=C(/C)C(=O)OC1C2OC2C2(CO2)C2C3OC(=O)C(C)C3CCC12C (centres undefined),Potency,[1],inactive
same,Potency,[2],inactive
same,Potency,[3],inactive
CC(C)(O)/C=C/C(=O)[C@](C)(O)[C@H]1[C@H](O)C[C@@]2(C)[C@@H]3CC=C4[C@@H](C=C(O[C@@H]5O[C@H](CO)[C@@H](O)[C@H](O)[C@H]5O)C(=O)C4(C)C)[C@]3(C)C(=O)C[C@]12C,Potency,[1],inactive
same,Potency,[2],inactive
same,Potency,[3],inactive
O=C(/C=C/c1ccc(O)cc1)OC[C@H]1O[C@H](O[C@@]2(CO)O[C@@H](CO)[C@H](O)[C@H]2O)[C@H](O)[C@@H](O)[C@@H]1O,Potency,[1],inactive
same,Potency,[2],inactive
same,Potency,[3],inactive
O=C(/C=C/N1C[C@@H]2C[C@@H]1CN2c1ccccn1)c1ccccc1O,Potency,[1],inactive
same,Potency,[2],inactive
same,Potency,[3],inactive
CC1(C)OC(=O)CC(O)C2(C)C1CC(=O)C1(C)C2C(O)CC2(C)C(c3ccoc3)OC(=O)C3OC321 (centres undefined),Potency,[1],inactive
same,Potency,[2],inactive
same,Potency,[3],inactive
C/C=C/C=C/C(O)=C1/C(=O)[C@]2(C)C(=O)[C@@](C)(O)[C@H]1[C@H]([C@@]1(C)OC(=O)C(C)=C1O)[C@H]2C(=O)CC/C=C/C,Potency,[1],inactive
same,Potency,[2],inactive
same,Potency,[3],inactive
NC(Cc1c[nH]c2ccc(O)cc12)C(=O)O (centres undefined),Potency,[1],inactive
same,Potency,[2],inactive
same,Potency,[3],inactive
CC1CCC23COC(=O)C2=CC(O)CC3C1(C)CCc1ccoc1 (centres undefined),Potency,[1],inactive
same,Potency,[2],inactive
same,Potency,[3],inactive
C/C=C(/C)C(=O)OC1C(OC(C)=O)C23C(O)OC4(CCC5C6(C)CCC(OC7OC(C(=O)O)C(O)C(OC8OC(CO)C(O)C(O)C8OC8OC(C)C(O)C(O)C8OC8OCC(O)C(O)C8O)C7OC7OC(CO)C(O)C(O)C7O)C(C)(C)C6CCC5(C)C4(C)CC2OC(C)=O)C3CC1(C)C (centres undefined),"activity change, negative = inhibition",[1],3.17% [at 12.4 µM]
same,"activity change, negative = viability loss",[2],4.87% [at 9.23 µM]
same,"activity change, negative = cell killing",[3],3.76% [at 9.23 µM]
C/C(=C\CCC1(C)C2CC3C(C2)C31C)C(=O)O (centres undefined),Potency,[1],inactive
same,Potency,[2],inactive
same,Potency,[3],inactive
C=C1C(OC(C)=O)[C@@]23CCC4[C@](C)(C(=O)O)CCC[C@@]4(C)[C@]2(O)CC[C@H]1C3 (some centres undefined),Potency,[1],inactive
same,Potency,[2],inactive
same,Potency,[3],inactive
CC(=O)OC[C@]12[C@H](OC(C)=O)[C@H](OC(=O)c3ccccc3)[C@@H]3[C@@H](OC(C)=O)[C@]1(OC3(C)C)[C@H](C)C[C@H](OC(=O)c1ccccc1)[C@@H]2OC(=O)c1ccccc1,Potency,[1],inactive
same,Potency,[2],inactive
same,Potency,[3],inactive
C/C=C(\C)C(=O)OC[C@H]1O[C@@H](O[C@H]2[C@@H](O[C@H]3O[C@H](COC(=O)/C(C)=C/C)[C@@H](O)[C@H](O)[C@H]3O[C@@H]3O[C@H](CO)[C@@H](O)[C@H](OC(=O)/C(C)=C/C)[C@H]3O)O[C@H](COC(=O)/C(C)=C/C)[C@@H](O)[C@@H]2O)[C@H](O)[C@@H](O)[C@@H]1O,Potency,[1],inactive
same,"activity change, negative = viability loss",[2],-4.56% [at 9.23 µM]
same,"activity change, negative = cell killing",[3],-10.6% [at 9.23 µM]
COc1ccc([C@H]2OC[C@H]3[C@@H]2CO[C@@H]3c2ccc(O[C@@H]3O[C@H](CO)C(O)[C@H](O)[C@H]3O)c(OC)c2)cc1OC (some centres undefined),Potency,[1],inactive
same,Potency,[2],inactive
same,Potency,[3],inactive
O=C(/C=C/c1ccc(O)c(O)c1)OC[C@H]1O[C@@H](OC2CCCCC2O)[C@H](O)[C@@H](O)[C@@H]1O (some centres undefined),Potency,[1],inactive
same,Potency,[2],inactive
same,Potency,[3],inactive
C=C1CC[C@@H]2[C@@](C)(CO[C@@H]3O[C@H](CO)[C@@H](O)[C@H](O)[C@H]3O)[C@H](O)CC[C@@]2(C)[C@@H]1CC/C(C)=C/CO[C@@H]1O[C@H](CO)[C@@H](O)[C@H](O)[C@H]1O,Potency,[1],inactive
same,Potency,[2],inactive
same,Potency,[3],inactive
COC(=O)[C@]1(Cc2ccc(O)c(CC=C(C)C)c2)OC(=O)C(O)=C1c1ccc(O)cc1,Potency,[1],inactive
same,Potency,[2],inactive
same,Potency,[3],inactive
CC(=O)OC1C(C)C2C(OC3OC(CO)C(O)C(O)C3O)OC=C(C(=O)O)C2C1OC(=O)c1ccccc1 (centres undefined),Potency,[1],inactive
same,Potency,[2],inactive
same,Potency,[3],inactive
CC1(CO)CCCC2(C)C1C(OC(=O)c1ccccc1)CC1C(=O)OCC12O (centres undefined),Potency,[1],inactive
same,Potency,[2],inactive
same,Potency,[3],inactive
CC/C=C\[C@H](O)[C@H](O)C1=C(C)C(=O)[C@]2(O1)C(=O)N[C@@](O)(C(=O)c1ccccc1)[C@@H]2O,Potency,[1],inactive
same,Potency,[2],inactive
same,Potency,[3],inactive
Cc1ncc([N+](=O)[O-])n1C[C@H](O)CN1CCOCC1,Potency,[1],inactive
same,Potency,[2],inactive
same,Potency,[3],inactive
CC1(C)CC[C@]2(C(=O)O[C@@H]3O[C@H](CO)[C@@H](O)[C@H](O)[C@H]3O)CC[C@]3(C)C(=CCC4[C@@]5(C)CC[C@H](O[C@@H]6O[C@H](C(=O)O)[C@@H](O[C@@H]7O[C@H](CO)[C@@H](O)[C@H](O)[C@H]7O)[C@H](O)[C@H]6O[C@@H]6O[C@H](CO)[C@@H](O)[C@H](O)[C@H]6O)C(C)(C)C5CC[C@]43C)C2C1 (some centres undefined),Potency,[1],inactive
same,"activity change, negative = viability loss",[2],4.56% [at 9.23 µM]
same,"activity change, negative = cell killing",[3],4.58% [at 9.23 µM]
C[C@@H]1CC[C@]2(C(=O)O[C@@H]3O[C@H](CO[C@@H]4O[C@H](CO)[C@@H](O[C@@H]5O[C@@H](C)[C@H](O)[C@@H](O)[C@H]5O)[C@H](O)[C@H]4O)[C@@H](O)[C@H](O)[C@H]3O)CC[C@]3(C)C(=CCC4[C@@]5(C)C[C@@H](O)[C@H](O)[C@@](C)(CO)C5CC[C@]43C)C2[C@H]1C (some centres undefined),Potency,[1],inactive
same,outcome,[2],inactive [at 9.23 µM]
same,outcome,[3],inactive [at 9.23 µM]
CC1CCC2(C(=O)O)CCC3(C)C(=CCC4C5(C)C[C@@H](O)[C@@H](O)C(C)(CO)C5CCC43C)C2C1(C)O (some centres undefined),Potency,[1],inactive
same,Potency,[2],6.32 µM (active)
same,Potency,[3],3.17 µM (active)
COc1cc(C2CC(=O)Nc3c2cc(Br)c2ccccc32)cc(OC)c1OC (centres undefined),Potency,[1],inactive
same,Potency,[2],inactive
same,Potency,[3],inactive
CC(=O)OC1CCC2(C)C(CCC3(C)C2CC=C2C4CC(C)(C)CCC4(C)CCC23C)C1(C)C(=O)O (centres undefined),Potency,[1],inactive
same,Potency,[2],inactive
same,Potency,[3],inactive
CCC(C)/C=C(C)/C=C/C1=CC2=C(Cl)C(=O)C(C)(OC(C)=O)C(=O)C2=CN1C(CCCN=C(N)N)C(=O)O (centres undefined),Potency,[1],inactive
same,Potency,[2],inactive
same,Potency,[3],inactive
C[C@@H]1O[C@@H](O[C@H]2[C@H](O[C@H]3[C@H](O[C@H]4CC[C@@]5(C)C(CC[C@]6(C)C5CC=C5[C@@H]7CC(C)(C)CC(=O)[C@]7(C)CC[C@]56C)[C@@]4(C)CO)O[C@H](C(=O)O)[C@@H](O)[C@@H]3O)O[C@H](CO)[C@H](O)[C@@H]2O)[C@H](O)[C@H](O)[C@H]1O (some centres undefined),Potency,[1],inactive
same,outcome,[2],inactive [at 9.23 µM]
same,outcome,[3],inactive [at 9.23 µM]
COc1cc2c(c(OC)c1O)C(c1ccc(O)cc1)C1C(=O)OC3C(COC(=O)C1=C2)OC(CO)(OC1OC(COC(=O)/C=C/c2ccc(OC4OC(C)C(O)C(O)C4O)cc2)C(O)C(O)C1O)C3O (centres undefined),Potency,[1],inactive
same,"activity change, negative = viability loss",[2],-11.1% [at 9.23 µM]
same,"activity change, negative = cell killing",[3],-15.9% [at 9.23 µM]
CC(C)C(O)(CO)CCO[C@@H]1O[C@H](CO[C@H]2OC[C@](O)(CO)[C@H]2O)[C@@H](O)[C@H](O)[C@H]1O (some centres undefined),Potency,[1],inactive
same,Potency,[2],inactive
same,Potency,[3],inactive
O=C(OC[C@H]1O[C@H](O[C@H]2CO[C@H](CO)[C@@H](O)[C@@H]2O)[C@H](O)[C@@H](O)[C@H]1O)c1ccccc1,Potency,[1],inactive
same,Potency,[2],inactive
same,Potency,[3],inactive
CC(=O)/C=C/[C@H]1[C@](C)(O)[C@@H](O)[C@H](O)C2C(C)(C)CCC[C@@]21C (some centres undefined),Potency,[1],inactive
same,Potency,[2],inactive
same,Potency,[3],inactive
C[C@@H]1O[C@@H](O[C@H]2[C@H](O[C@H]3[C@H](O[C@H]4CC[C@@]5(C)C(CC[C@]6(C)C5CC=C5[C@@H]7CC(C)(C)C[C@@H](O)[C@]7(C)CC[C@]56C)[C@@]4(C)CO)O[C@H](C(=O)O)[C@@H](O)[C@@H]3O)O[C@H](CO)[C@H](O)[C@@H]2O)[C@H](O)[C@H](O)[C@H]1O (some centres undefined),Potency,[1],inactive
same,outcome,[2],inactive [at 9.23 µM]
same,outcome,[3],inactive [at 9.23 µM]
Cc1cc(=O)oc2cc(NC(=O)[C@H](CCC(=O)O)NC(=O)[C@H](CC(C)C)NC(=O)[C@H](CC(C)C)NC(=O)OCc3ccccc3)ccc12 (Cbz-Leu-Leu-Glu-{AMC}),Potency,[1],inactive
same,Potency,[2],inactive
same,Potency,[3],inactive
